# PubChem BioAssay (NCI)
# About 79,000 compounds went through this panel and 15% of them were active in at least one assay; those are over-represented in the sample as a whole. A number with no mark means an inactive call. The source made the active and inactive calls. Cut-off read from the data, not from the text of the source: active = growth inhibition above about 70%; inactive = the rest.
# Columns and labels:
# [1] = NCI Yeast Anticancer Drug Screen. Data for the rad52 strain (AID 147);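 note: 0% = growth of vehicle-treated control cultures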; conditions: S. cerevisiae rad52 mutant growth inhibition, hits give high values
# Method in brief: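 DNA repair-defective yeast; compound exposure; growth scored against vehicle controls.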
# [2] = NCI Yeast Anticancer Drug Screen. Data for the rad50EPP+ strain (AID 151);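 note: 0% = growth of vehicle-treated control cultures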; conditions: S. cerevisiae rad50 mutant strain, hits give high values
# Method in brief: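 rad50EPP+ yeast treated with test compounds. Readout: growth vs vehicle control.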
# [3] = NCI Yeast Anticancer Drug Screen. Data for the mgt1 strain (AID 153); conditions: S. cerevisiae mgt1 mutant growth inhibition, hits give high values
# Method in brief: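 Growth inhibition relative to vehicle controls was scored for the mgt1 yeast strain after compound exposure.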
# [4] = NCI Yeast Anticancer Drug Screen. Data for the rad50 strain (AID 155);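 note: 0% = growth of vehicle-only cultures of the same strain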; conditions: S. cerevisiae rad50 strain growth inhibition, hits give high values
# Method in brief: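 Compounds were tested on a yeast strain with an engineered DNA damage repair alteration; the reported value is growth inhibition normalised to vehicle treatment.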
# [5] = NCI Yeast Anticancer Drug Screen. Data for the mec2-1 strain (AID 157); conditions: S. cerevisiae mec2-1 strain, hits give high values
# Method in brief: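 Growth inhibition is read against vehicle-treated controls after compound exposure of the mec2-1 yeast strain, which is defective in DNA damage repair or cell cycle control.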
# [6] = NCI Yeast Anticancer Drug Screen. Data for the rad14 strain (AID 159);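 note: 0% = growth of vehicle-treated control cultures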; conditions: S. cerevisiae rad14 strain growth inhibition, hits give high values
# Method in brief: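 Compound-treated yeast with a defined DNA-repair lesion; growth inhibition normalised to vehicle-treated cultures.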
# [7] = NCI Yeast Anticancer Drug Screen. Data for the sgs1 mgt1 strain (AID 161);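 note: 0% = growth of cultures given vehicle only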; conditions: S. cerevisiae sgs1 mgt1 strain, hits give high values
# Method in brief: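 Yeast cells carrying a defined DNA-repair defect were exposed to test compounds. Growth inhibition was measured relative to vehicle-treated controls.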
# [8] = NCI Yeast Anticancer Drug Screen. Data for the CLN2oe strain (AID 163);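 note: 0% = growth of vehicle-only control cultures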; conditions: S. cerevisiae CLN2oe strain, hits give high values
# Method in brief: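 Compound-treated yeast; growth vs vehicle ctrl = % inhibition. Genetically altered strain (cell-cycle control).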
# [9] = NCI Yeast Anticancer Drug Screen. Data for the cln2 rad14 strain (AID 165);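 note: 0% = growth equal to vehicle treated cultures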; conditions: S. cerevisiae cln2 rad14 strain, hits give high values
# Method in brief: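 Growth inhibition, relative to vehicle-treated controls, is the read-out. The test organism is a yeast strain with defined genetic alterations, cln2 rad14.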
# [10] = NCI Yeast Anticancer Drug Screen. Data for the bub3 strain (AID 167); conditions: S. cerevisiae bub3 mutant strain, hits give high values
# Method in brief: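 Growth of a checkpoint-deficient yeast mutant is measured after compound exposure. Values represent inhibition relative to vehicle.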
# [11] = NCI Yeast Anticancer Drug Screen. Data for the wt2 strain (AID 169);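 note: 0% = growth of vehicle-treated yeast cultures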; conditions: S. cerevisiae wt2 strain growth inhibition, hits give high values
# Method in brief: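 Compound exposure of yeast; growth compared with vehicle controls; inhibition reported.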
# [12] = NCI Yeast Anticancer Drug Screen. Data for the mlh1 strain (AID 171);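 note: 0% = growth of vehicle-treated control cultures of the same strain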; conditions: S. cerevisiae mlh1 strain growth inhibition, hits give high values
# Method in brief: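 Compounds are applied to a genetically altered yeast strain, and its growth is compared with that of vehicle-treated cultures to give percent inhibition.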
# [13] = NCI Yeast Anticancer Drug Screen. Data for the sgs1 strain (AID 173);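 note: 0% = growth of vehicle-only control cultures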; conditions: S. cerevisiae sgs1 mutant, hits give high values
# Method in brief: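 Compounds applied to genetically altered yeast; growth compared with vehicle-treated cultures to give % inhibition.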
# [14] = NCI Yeast Anticancer Drug Screen. Data for the mlh1 rad18 strain (AID 175); conditions: S. cerevisiae mlh1 rad18 strain growth inhibition, hits give high values
# Method in brief: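 Cells of a genetically altered yeast strain, deficient in DNA damage repair, were treated with compound. Their growth was then compared with that of vehicle-treated cultures to give inhibition.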
# [15] = NCI Yeast Anticancer Drug Screen. Data for the rad18 strain (AID 177); conditions: S. cerevisiae rad18 mutant growth inhibition, hits give high values
# Method in brief: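 Compounds are applied to a repair-deficient yeast strain, and growth is compared with that of vehicle-treated cultures to give percent inhibition.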
# [16] = at 5.0 µM (retest, dose inferred, filed as 0.5)
# [17] = at 50.0 µM (retest, dose inferred, filed as 5.0)
compound,measurement,setting,value
CC(C)(C)CC(C)(C)c1cc(O)c(O)c(CN2CCCCC2)c1,growth inhibition,[1]; at 1.2 µM,-2%
same,growth inhibition,[1]; at 3.7 µM,-3%
same,growth inhibition,[1]; at 11.0 µM,1%
same,growth inhibition,[1]; at 33.0 µM,12%
same,growth inhibition,[1]; at 100.0 µM,32%
same,growth inhibition,[2]; at 1.2 µM,-5%
same,growth inhibition,[2]; at 3.7 µM,-6%
same,growth inhibition,[2]; at 11.0 µM,-12%
same,growth inhibition,[2]; at 33.0 µM,-14%
same,growth inhibition,[2]; at 100.0 µM,-11%
same,growth inhibition,[3]; at 1.2 µM,-1%
same,growth inhibition,[3]; at 3.7 µM,-1%
same,growth inhibition,[3]; at 11.0 µM,0%
same,growth inhibition,[3]; at 33.0 µM,3%
same,growth inhibition,[3]; at 100.0 µM,67%
same,growth inhibition,[4]; at 1.2 µM,-1%
same,growth inhibition,[4]; at 3.7 µM,0%
same,growth inhibition,[4]; [16],5%
same,growth inhibition,[4]; at 11.0 µM,9%
same,growth inhibition,[4]; at 33.0 µM,9%
same,growth inhibition,[4]; [17],54%
same,growth inhibition,[4]; at 50.0 µM,71.8% (active)
same,growth inhibition,[4]; at 100.0 µM,25%
same,growth inhibition,[5]; at 1.2 µM,0%
same,growth inhibition,[5]; at 3.7 µM,1%
same,growth inhibition,[5]; [16],16%
same,growth inhibition,[5]; at 11.0 µM,2%
same,growth inhibition,[5]; at 33.0 µM,7%
same,growth inhibition,[5]; [17],11%
same,growth inhibition,[5]; at 50.0 µM,57.9%
same,growth inhibition,[5]; at 100.0 µM,24%
same,growth inhibition,[6]; at 1.2 µM,-1%
same,growth inhibition,[6]; at 3.7 µM,2%
same,growth inhibition,[6]; at 11.0 µM,10%
same,growth inhibition,[6]; at 33.0 µM,30%
same,growth inhibition,[6]; at 100.0 µM,68%
same,growth inhibition,[7]; [16],-5%
same,growth inhibition,[7]; [17],35%
same,growth inhibition,[7]; at 50.0 µM,57.4%
same,growth inhibition,[8]; at 1.2 µM,-3%
same,growth inhibition,[8]; at 3.7 µM,1%
same,growth inhibition,[8]; at 11.0 µM,0%
same,growth inhibition,[8]; at 33.0 µM,9%
same,growth inhibition,[8]; at 100.0 µM,49%
same,growth inhibition,[9]; [16],-22%
same,growth inhibition,[9]; [17],13%
same,growth inhibition,[9]; at 50.0 µM,73.7% (active)
same,growth inhibition,[10]; at 1.2 µM,-3%
same,growth inhibition,[10]; at 3.7 µM,2%
same,growth inhibition,[10]; [16],-13%
same,growth inhibition,[10]; at 11.0 µM,-30%
same,growth inhibition,[10]; at 33.0 µM,17%
same,growth inhibition,[10]; [17],59%
same,growth inhibition,[10]; at 50.0 µM,78.6% (active)
same,growth inhibition,[10]; at 100.0 µM,27%
same,growth inhibition,[11]; at 1.2 µM,-2%
same,growth inhibition,[11]; at 3.7 µM,-1%
same,growth inhibition,[11]; at 11.0 µM,1%
same,growth inhibition,[11]; at 33.0 µM,11%
same,growth inhibition,[11]; at 100.0 µM,39%
same,growth inhibition,[12]; at 1.2 µM,3%
same,growth inhibition,[12]; at 3.7 µM,3%
same,growth inhibition,[12]; at 11.0 µM,4%
same,growth inhibition,[12]; at 33.0 µM,-24%
same,growth inhibition,[12]; at 100.0 µM,55%
same,growth inhibition,[13]; at 1.2 µM,1%
same,growth inhibition,[13]; at 3.7 µM,1%
same,growth inhibition,[13]; at 11.0 µM,7%
same,growth inhibition,[13]; at 33.0 µM,24%
same,growth inhibition,[13]; at 100.0 µM,63%
same,growth inhibition,[14]; [16],3%
same,growth inhibition,[14]; [17],45%
same,growth inhibition,[14]; at 50.0 µM,65%
same,growth inhibition,[15]; at 1.2 µM,5%
same,growth inhibition,[15]; at 3.7 µM,3%
same,growth inhibition,[15]; at 11.0 µM,-38%
same,growth inhibition,[15]; at 33.0 µM,28%
same,growth inhibition,[15]; at 100.0 µM,62%
